Experimental findings from the supplement of paper PMC13380429 are described below.

In the assay the test system is Vero E6 infected with SARS-CoV-2. The assay is described as follows: inhibition of SARS-CoV-2 cytopathic effect; higher = more antiviral protection, active = above 15. The note with it: 48 h. In general terms: Protection from cytopathic effect is a common read-out in antiviral testing.

Molecules are shown by their SMILES. Values without a mark were called inactive.

As to `COc1cc(/C=C2\CCC/C(=C\c3ccc(O)c(OC)c3)C2=O)ccc1O` [cyclovalone], the “inhibition of SARS-CoV-2 cytopathic effect” value (“inhibition” for short) (1 nM) was -0.89%; the “inhibition” value (8.33 nM) was 0.77%; the “inhibition” value (100 nM) was 2.28%; the “inhibition” value (833.33 nM) was 6.64%; the “inhibition” value (10000 nM) is 29.5% (active).
Taken in the same sequence, the figures for `CC[C@H](C)C[C@H](C)CCCCCCCCC(=O)N[C@H]1C[C@@H](O)[C@@H](NCCN)NC(=O)[C@@H]2[C@@H](O)CCN2C(=O)[C@H]([C@H](O)CCN)NC(=O)[C@H]([C@H](O)[C@@H](O)c2ccc(O)cc2)NC(=O)[C@@H]2C[C@@H](O)CN2C(=O)[C@H]([C@@H](C)O)NC1=O` [caspofungin] were 0.56%, 0.765%, -1.58%, 0.425% and 5.37%.
For `OCCNCCCOc1cccc(Cl)c1Cl`, the “inhibition” value runs as follows: (1 nM) 1.41%; (8.33 nM) 0.45%; (100 nM) 1.26%; (833.33 nM) 0.42%; (10000 nM) -19.6%.
For `O=C(O)CSc1nnc(Br)n1-c1ccc(C2CC2)c2ccccc12` [lesinurad] the same measures were -0.42%, -0.65%, 2.45%, 0.63% and -2.06%.
Consider `O=C(OC(C(F)(F)F)C(F)(F)F)N1CCC(C(O)(c2ccc3c(c2)OCO3)c2ccc3c(c2)OCO3)CC1`, for which the “inhibition” value by setting is: (1 nM) -1.87%; (8.33 nM) 0.04%; (100 nM) -0.31%; (833.33 nM) -1.03%; (10000 nM) 0.49%.
For the compound `CN1CCN(c2ccc(/C=C(\C#N)c3ccccc3Br)cc2)CC1`, the “inhibition” value is 2.51% (1 nM); -1.94% (8.33 nM); -3.13% (100 nM); -2.26% (833.33 nM); -2.17% (10000 nM).
For `C/C=C1/[C@H](O[C@@H]2O[C@H](CO)[C@@H](O)[C@H](O)[C@H]2O)OC=C(C(=O)OC)[C@H]1CC(=O)OCCc1ccc(O)c(O)c1` [oleuropein] the same measures were 0.9%, -0.2%, -0.09%, 0.43% and 0.52%.
Taken in the same sequence, the figures for `COc1ccc2[nH]cc(CCNC(C)=O)c2c1` [melatonin] were 2.18%, 0.84%, 2.24%, 2.42% and -2.74%.
For `c1cc(-c2cnn3cc(-c4ccc(OCCN5CCCCC5)cc4)cnc23)ccn1` [dorsomorphin] the same measures were -2.38%, -0.08%, 2.59%, -0.64% and -2.57%.
For the compound `CCN(C)C(=O)Oc1cccc([C@H](C)N(C)C)c1` [rivastigmine], the “inhibition” value is, setting by setting: (1 nM) -1.4%; (8.33 nM) 0.73%; (100 nM) 2.11%; (833.33 nM) -1.22%; (10000 nM) -1.56%.
Taken in the same sequence, the figures for `CCCN1C[C@H](CSC)C[C@@H]2c3cccc4[nH]cc(c34)C[C@H]21` [pergolide] were -0.15%, -0.75%, 0.68%, 0.65% and -1.92%.
Taken in the same sequence, the figures for `COc1cc2ncc(-c3ccccc3)nc2cc1OC` [tyrphostin-AG-1296] were 1.41%, 0.53%, 0.84%, -1.04% and -1.96%.
Taken in the same sequence, the figures for `CC(C)=CCC/C(C)=C/CC/C(C)=C/CSc1ccccc1C(=O)O` [salirasib] were 2.79%, 2.19%, 1.36%, 6.06% and 0.01%.
As to `CC(C)c1onc(-c2c(Cl)cccc2Cl)c1COc1ccc(/C=C/c2cccc(C(=O)O)c2)c(Cl)c1`, the “inhibition” value (1 nM) is 0.86%; the “inhibition” value (8.33 nM) was 0.15%; the “inhibition” value (100 nM) is -0.17%; the “inhibition” value (833.33 nM) is 0.5%; the “inhibition” value (10000 nM) was 0.01%.
For `CN(c1ccccc1CNc1nc(Nc2ccc3c(c2)CC(=O)N3)ncc1C(F)(F)F)S(C)(=O)=O` the same measures were -0.17%, -0.35%, -2.19%, -5.19% and -15.4%.
Regarding `NNC(=O)CSc1nc2scc(-c3ccccc3)c2c(=O)n1-c1ccccc1`, the “inhibition” value was -1.69% (1 nM); 1.94% (8.33 nM); -0.83% (100 nM); -2.58% (833.33 nM); -1.58% (10000 nM).
Taken in the same sequence, the figures for `COC(=O)C1=C(C)NC(C)=C(C(=O)O[C@H]2CCN(Cc3ccccc3)C2)[C@H]1c1cccc([N+](=O)[O-])c1` [barnidipine] were 2.33%, 1.62%, 1.31%, 3.84% and -0.56%.
Taken in the same sequence, the figures for `O=C(O)c1cc(N2N=C(C(F)(F)F)/C(=C/c3ccc(-c4ccccc4)o3)C2=O)ccc1Cl` were 0.12%, 1.11%, 0.66%, 0.57% and 3.69%.
